# Experimental data as given in PubChem BioAssay (NCATS).
# Where “and” joins values, the source holds several entries; their conditions need not be identical. Identical values can stand only once. Records with an inconclusive call do not appear. A call without a number means that no potency is given here. Some compounds were tested as several samples or in several runs, with calls that do not always agree. Calls of active or inactive are those of the source. The call rests on the fitted dose curve; in most records, active means well fitted curve in the direction sought with a large enough effect; inconclusive means small, poorly fitted or top-dose-only effect, or another doubt; inactive means no such curve, though single readings can be large; an effect the other way counts as inactive or inconclusive.
# Key:
# [1] = target: Glutathione peroxidase 1 (Homo sapiens) (UniProt P07203); test: Primary qHTS Assay for Inhibitors of Recombinant Selenoprotein Glutathione Peroxidase 1 (GPX1) (AID 1845191); further: nearly all actives have a fitted effect of over 65% in size
# In short: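 GR-coupled assay: compounds preincubated 30 min at room temperature with GPX1, then reaction started with CHP; final 10 nM GPX1, 1 mM GSH, 0.5 mM CHP, 0.5 mM NADPH, 100 nM GR, 0.01% BSA, pH 7.5 Tris buffer. NADPH fluorescence (340/450 nm) read at 0 and 15 min.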
# [2] = target: Phospholipid hydroperoxide glutathione peroxidase GPX4 (Homo sapiens) (UniProt P36969); test: Primary qHTS Assay for Inhibitors of Recombinant Selenoprotein Glutathione Peroxidase 4 (GPX4) (AID 1845192); further: nearly all actives have a fitted effect of over 65% in size; further: potency means the concentration at half of the fitted maximal effect; on activity change, negative = inhibition: series mostly up to about 50 µM
# In short: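 GR-coupled assay: recombinant GPX4 preincubated 30 min with compound at room temperature; final 200 nM GPX4, 1 mM GSH, 0.5 mM cumene hydroperoxide, 0.5 mM NADPH, 100 nM GR, 0.01% BSA, pH 7.5 Tris. NADPH fluorescence (340/450 nm) read at 0 and 15 min.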
# [3] = target: Luciferin 4-monooxygenase (Photinus pyralis) (UniProt P08659); test: Primary firefly luciferase (FLuc) qHTS assay for identification of artifact compounds. (AID 1845220); further: nearly all actives have a fitted effect of over 60% in size; on activity change, negative = inhibition: series mostly up to about 54 µM
# In short: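 Titrated compounds were incubated 15 min at RT, protected from light, with luciferin and ATP at 10 uM; reaction started with 10 nM FLuc, luminescence imaged at 5 min, and concentration-response fitted by Hill equation.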
# [4] = test system: Nanoluciferase (engineered Oplophorus gracilirostris luciferase); test: Primary Nanoluciferase (NLuc) qHTS assay for identification of artifact compounds. (AID 1845222);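 further: NLuc secreted into diluted conditioned medium of S16 cells; series mostly up to about 54 µM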
# In short: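 qHTS format, against NLuc in S16 cell-conditioned medium. Nano-Glo substrate 1:100 was added after 15 min at room temperature. Luminescence was taken after a further 5 min.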
# [5] = Primary fluorescence-based thiol-reactive (MSTI) qHTS assay for identification of artifact compounds. (AID 1845221);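 further: series mostly up to about 54 µM; thiol-reactive compounds lower the probe fluorescence signal; nearly all actives have a fitted effect of over 65% in size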
# In short: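 Curve-fitted percent inhibition (4-parameter Hill) derived from fluorescence, Ex 525/Em 598 nm, scaled with Acetyl-MSTI and MSTI; 1 h incubation at room temperature.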
# Chain of Glutathione peroxidase 1 (Homo sapiens) (P07203 whole entry, looked up): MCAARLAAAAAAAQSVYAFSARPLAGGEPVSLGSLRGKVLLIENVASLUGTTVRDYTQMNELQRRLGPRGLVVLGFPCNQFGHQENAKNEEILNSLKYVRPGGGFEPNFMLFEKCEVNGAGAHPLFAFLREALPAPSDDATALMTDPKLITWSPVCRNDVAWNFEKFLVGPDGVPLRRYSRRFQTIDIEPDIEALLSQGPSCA
# Chain of Phospholipid hydroperoxide glutathione peroxidase GPX4 (Homo sapiens) (P36969 whole entry, looked up): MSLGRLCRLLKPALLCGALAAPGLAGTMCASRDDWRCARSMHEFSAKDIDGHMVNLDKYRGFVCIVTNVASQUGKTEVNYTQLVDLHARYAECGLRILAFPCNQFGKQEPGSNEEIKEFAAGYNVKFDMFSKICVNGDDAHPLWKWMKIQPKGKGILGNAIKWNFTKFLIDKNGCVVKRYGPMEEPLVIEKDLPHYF
smiles,measurement,setting,value
C=C1[C@@H]2[C@H]3OC(=O)C(=C)[C@@H]3CC[C@@](C)(O)[C@@H]2C[C@@H]1O[C@@H]1O[C@H](CO)[C@@H](O)[C@H](O)[C@H]1O,Potency,[1],inactive
same,Potency,[2],inactive
same,Potency,[3],inactive
same,Potency,[4],inactive
COC1C2=C(COC2=O)C2(C)CCCC(C)(CO)C2C1OC(=O)c1ccccc1 (stereo unspecified),Potency,[1],inactive
same,Potency,[2],inactive
same,Potency,[3],inactive
same,Potency,[4],inactive
OCC1=CC[C@@H]2C=CO[C@@H](O[C@@H]3O[C@H](CO)[C@@H](O)[C@H](O)[C@H]3O)[C@H]12,Potency,[1],inactive
same,Potency,[2],inactive
same,Potency,[3],inactive
same,Potency,[4],inactive
CCOC(=O)c1c(C)nn(-c2cccc([N+](=O)[O-])c2)c1C,Potency,[1],inactive
same,Potency,[2],inactive
same,Potency,[3],inactive
same,Potency,[4],inactive
COc1cc(C2Oc3c(O)cc(CCCO)cc3C2CO)ccc1O[C@H]1O[C@H](C)[C@@H](O)[C@H](O)[C@@H]1O (stereo partly specified),Potency,[1],inactive
same,Potency,[2],inactive
same,Potency,[3],inactive
same,Potency,[4],inactive
Oc1ccc([C@H]2COc3cc(O)ccc3C2)cc1,Potency,[1],inactive
same,Potency,[2],inactive
same,Potency,[5],inactive
same,Potency,[4],inactive
COc1cc(/C=C/C(=O)OC2CC(OC(C)=O)C(OC(C)=O)C3C2CCC2C(=O)OC(c4ccoc4)CC23C)ccc1O[C@@H]1O[C@H](CO)[C@@H](O)[C@H](O)[C@H]1O (stereo partly specified),Potency,[1],inactive
same,Potency,[2],inactive
same,Potency,[5],inactive
same,Potency,[4],inactive
CC(=O)c1cnc2ccc(-c3cc(Cl)c(O)c(Cl)c3)nc2c1NC1CCC(CN(C)C)CC1 (stereo unspecified),"activity, negative = inhibition",[1],2.12% [at 9.52 µM] (inactive)
same,"activity change, negative = inhibition",[2],17.1% [at 9.73 µM] (inactive)
same,"activity change, negative = inhibition",[3],2.41% [at 11.6 µM] (inactive)
same,"activity, negative = inhibition",[4],0% [at 11.6 µM] (inactive)
COC(=O)CC1(O)C(=O)Nc2ccccc21 (stereo unspecified),Potency,[1],inactive
same,Potency,[2],inactive
same,Potency,[3],inactive
same,Potency,[4],inactive
CC(/C=C/C1(O)C(C)CC(O)CC1(C)C)OC1OC(CO)C(O)C(O)C1O (stereo unspecified),Potency,[1],inactive
same,Potency,[2],inactive
same,Potency,[3],inactive
same,Potency,[4],inactive
CC1(C)CCC[C@@]2(C)[C@H]1[C@H](O)C=C1COC(=O)[C@@]12O,Potency,[1],inactive
same,Potency,[2],inactive
same,Potency,[3],inactive
same,Potency,[4],inactive
C[C@@H]1C[C@H](O[C@@H]2O[C@H](CO[C@@H]3OC[C@](O)(CO)[C@H]3O)[C@@H](O)[C@H](O)[C@H]2O)CC(C)(C)[C@H]1/C=C/[C@@H](C)O,Potency,[1],inactive
same,Potency,[2],inactive
same,Potency,[3],inactive
same,Potency,[4],inactive
Cc1cc(O)c(C(C)C)cc1O[C@@H]1O[C@H](CO)[C@@H](O)[C@H](O)[C@H]1O,Potency,[1],inactive
same,Potency,[2],inactive
same,Potency,[3],inactive
same,Potency,[4],inactive
COc1cc2c(cc1O)C1(Cc3ccc4c(c3C1=O)OCO4)N(C)CC2 (stereo unspecified),Potency,[1],inactive
same,Potency,[2],inactive
same,Potency,[3],inactive
same,Potency,[4],inactive
O=C1Nc2ccc(O)cc2O[C@H]1O[C@@H]1O[C@H](CO)[C@@H](O)[C@H](O)[C@H]1O,Potency,[1],inactive
same,Potency,[2],inactive
same,Potency,[3],inactive
same,Potency,[4],inactive
CC(=O)O[C@H]1[C@H](Oc2ccccc2COC(=O)C2(O)C=CCCC2=O)O[C@H](CO)[C@@H](O)[C@@H]1O (stereo partly specified),Potency,[1],inactive
same,Potency,[2],inactive
same,Potency,[3],inactive
same,Potency,[4],inactive
CC(=O)NC(CCC(=O)O)C(=O)NCCc1ccc(O)cc1 (stereo unspecified),Potency,[1],inactive
same,Potency,[2],inactive
same,Potency,[3],inactive
same,Potency,[4],inactive
O=C(O)CCc1cc2ccoc2cc1O[C@@H]1O[C@H](CO[C@@H]2OC[C@](O)(CO)[C@H]2O)[C@@H](O)[C@H](O)[C@H]1O,Potency,[1],inactive
same,Potency,[2],inactive
same,Potency,[3],inactive
same,Potency,[4],inactive
NCCOCCOCCNC(=O)Cc1ccc(Nc2nc(NCc3ccc(F)cc3)nc(NCC3CCCCC3)n2)cc1,Potency,[1],inactive
same,Potency,[2],inactive
same,Potency,[3],inactive
same,Potency,[4],inactive
CC(=O)OC[C@@]12[C@@H](OC(C)=O)C[C@@H](C)[C@](C)([C@@H]3C[C@H]4C=CO[C@H]4O3)[C@H]1CCC[C@]21CO1,Potency,[1],inactive
same,Potency,[2],inactive
same,Potency,[5],inactive
CC(C)CC(=O)n1cc(C(N)=O)c(=O)cc1C(O)c1ccccc1 (stereo unspecified),Potency,[1],inactive
same,Potency,[2],inactive
same,Potency,[3],inactive
same,Potency,[4],inactive
CNC(=O)Nc1ccc(OC)c(NC(=O)NC(=O)c2cc(F)c(F)cc2Cl)c1,Potency,[1],inactive
same,Potency,[2],inactive
same,Potency,[3],inactive
same,Potency,[4],inactive
COC(=O)C1=CO[C@@H](O[C@@H]2O[C@H](CO)[C@@H](O)[C@H](O)[C@H]2O)[C@@H]2[C@@H](C(=O)OC)[C@@H](O)C(O)[C@H]12 (stereo partly specified),Potency,[1],inactive
same,Potency,[2],inactive
same,Potency,[3],inactive
same,Potency,[4],inactive
CC1(C)CC2C(C1)C1(C)CCC13OC3(CO)C2O (stereo unspecified),Potency,[1],inactive
same,Potency,[2],inactive
same,Potency,[3],inactive
same,Potency,[4],inactive
CC1=CC(=O)C2C(C)(C)CC(O)CC2(C)C1CO (stereo unspecified),Potency,[1],inactive
same,Potency,[2],inactive
same,Potency,[3],inactive
same,Potency,[4],inactive
CCOc1nc2cccc(C(=O)OCc3oc(=O)oc3C)c2n1Cc1ccc(-c2ccccc2-c2noc(O)n2)cc1,Potency,[1],inactive
same,Potency,[2],inactive and 12.6 µM (active)
same,Potency,[5],inactive
CC1(C)CC[C@]2(C(=O)O)CC[C@]3(C)C(=CCC4[C@@]5(C)C[C@@H](O)[C@H](O)C(C)(C)C5CC[C@]43C)[C@@H]2[C@@H]1O (stereo partly specified),Potency,[1],inactive
same,Potency,[2],inactive
same,Potency,[5],inactive
same,Potency,[4],inactive
